# Assay results: the supplement of paper PMC5940239
# Unmarked numbers belong to inactive results.
# Test system: Madurella mycetomatis MM55
# Assay: percent growth relative to solvent control; higher = less inhibition, active = 20 or less
# Conditions: 100 µM; 7 days
row,SMILES,percent growth
1,CC(C)C(Oc1cccc2ccccc12)C(=O)O (stereo not drawn),118%
2,CC(=O)N(CCN(C(=O)c1ccc(F)cc1)c1ccccc1)c1ccccc1,48.9%
3,C[C@H](C(N)=O)N1CCCC[C@@H]1c1ccc(OCc2cccc(F)c2)cc1,92%
4,CC(=O)Oc1ccccc1C(=O)Nc1ncc([N+](=O)[O-])s1,104%
5,Nc1ncc(-c2cn[nH]c2)cc1-c1nc2cc(Cl)cnc2[nH]1,127%
6,Cc1cccnc1NC(=O)c1cccc(OCc2c(C)noc2C)c1,85.1%
7,Cn1ncc2c(N3CCOCC3)nc(NCCc3c[nH]c4ccccc34)nc21,37.3%
8,COc1nc2ccc(Br)cc2cc1[C@@H](c1ccccc1)[C@@](O)(CCN(C)C)c1cccc2ccccc12,100%
9,O=C1Nc2ccc(Br)cc2C12NCCc1c2[nH]c2ccccc12 (stereo not drawn),63.6%
10,Nc1nc(N)c2c3c(sc2n1)CN(Cc1ccccc1)CC3,88%
11,CCc1nc2ccc(C(=O)NCc3ccc4c(c3)OCO4)cn2c1N(C)Cc1cccs1,44%
12,Cc1cc(NC(=O)c2ccc(S(=O)(=O)N(Cc3ccccc3)C(C)C)cc2)no1,92.5%
13,CCOC(=O)c1cc(-c2csc(Nc3c(C)cc(C)cc3C)n2)on1,92.2%
14,CCS(=O)(=O)N(Cc1ccco1)Cc1cc2ccc(C)cc2nc1O,85%
15,Cc1ccccc1C(=O)N1N=C(Nc2ccccc2)SC1(C)C,93.7%
16,CC(C)(C)c1cc(C(=O)Nc2cccnc2)cc(C(=O)Nc2cccnc2)c1,153%
17,CC(=O)N1CCc2cc3nc(C)cc(C)c3cc21,84.2%
18,CC(C)(C)OC(=O)N1CCN(c2cc(-c3ccc(Oc4ccccc4)cc3)n[nH]2)CC1,112%
19,O=C(NCCc1c[nH]c2ccccc12)c1cc2ccccc2oc1=O,109%

row,SMILES,percent growth
1,COc1ccc(Oc2ccc([C@@H](C)N(C)c3ncc4c(N)nc(N)nc4n3)cc2)cc1,0.491% (active)
2,COc1ccc(Cl)cc1NC(=O)CN(C)C(=O)c1cnn(-c2ccccc2)n1,30.8%
3,CNC(=O)C1Cc2ccccc2N1C(=O)Cc1ccc(F)cc1 (stereo not drawn),116%
4,Cc1cc2ccccc2n1CC(=O)N1CC(C(=O)N2CCCCC2)Oc2ccccc21 (stereo not drawn),82.1%
5,CS(=O)(=O)c1ccccc1C(=O)N(Cc1ccccc1)c1ccccc1,91%
6,OC[C@H]1O[C@@H](n2c3ccc(Cl)cc3c3c(-c4cc5ccccc5o4)ncnc32)C(O)[C@H]1O (stereo partly drawn),121%
7,COc1cc(C2=NCCN2)ccc1-n1cc(-c2cccc(C3=NCCN3)c2)nn1,166%
8,N#Cc1nc(-c2ccccc2F)oc1NCCc1ccccc1,56.7%
9,Nc1ncnc2c1c(Cc1cccc3ccccc13)nn2CC1CCNCC1,132%
10,Cc1nc(-c2ccccn2)nc(NCCc2ccc(S(C)(=O)=O)cc2)c1Cl,118%
11,COc1ccc2nccc(NC(=O)C3CCN(CCc4ccc(Cl)cc4)CC3)c2n1,48.8%
12,Cc1nn2c(=O)c3c([nH]c2c1-c1ccc(Cl)cc1)CCCC3,89.2%
13,O=C(C1CCN(c2nnc(-n3cccc3)s2)CC1)N1CCC(Cc2ccccc2)CC1,108%
14,Cc1ccc(C(=O)Nc2ccc(S(=O)(=O)O)c3cc(S(=O)(=O)O)cc(S(=O)(=O)O)c23)cc1NC(=O)c1cccc(NC(=O)Nc2cccc(C(=O)Nc3cc(C(=O)Nc4ccc(S(=O)(=O)O)c5cc(S(=O)(=O)O)cc(S(=O)(=O)O)c45)ccc3C)c2)c1,141%
15,Brc1c(-c2ccc3c(c2)OCO3)nc2ncccn12,85.6%
16,O=C(NCCN1CCCC1)c1cc(NCCCCN2CCC(F)(F)CC2)nc2ccc(Cl)cc12,61.8%
17,COc1cc(-c2cc(-c3ccc(S(C)(=O)=O)cc3)cnc2N)ccc1O,11.2% (active)
18,CCC(NC(=O)c1ccccc1NC(=O)c1ccc(C)cc1)C(=O)OC (stereo not drawn),98.3%
19,CNC(=O)CNc1nc(-c2ccccn2)nc2scc(-c3ccccc3)c12,30.8%
